Source: PubChem BioAssay
PAFAH1B2 FP inh – PAFAH1B2 (human) inhibition. P68402. recombinant PAFAH1B2, FP-rhodamine activity probe, fluorescence polarization. inhibition, % at 3.39 µM. actives 1.2% (n = 340,000);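 active means inhibition above the mean of all tested compounds plus 3 SD, cut at about 24% in these data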;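 further: 0% = enzyme with DMSO and 100% = wells lacking PAFAH1B2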
Target sequence (P68402 whole entry, looked up): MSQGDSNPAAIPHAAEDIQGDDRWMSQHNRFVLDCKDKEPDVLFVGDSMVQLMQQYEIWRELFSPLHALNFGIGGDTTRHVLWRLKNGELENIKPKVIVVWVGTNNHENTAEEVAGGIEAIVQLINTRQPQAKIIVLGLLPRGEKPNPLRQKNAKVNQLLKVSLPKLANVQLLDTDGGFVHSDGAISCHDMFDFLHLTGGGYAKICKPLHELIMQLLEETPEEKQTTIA
PAFAH1B3 inh – PAFAH1B3 (human) inhibition | Q15102 | recombinant PAFAH1B3, FP-rhodamine probe, fluorescence polarization | inhibition, % at 3.39 µM | actives 0.28% (n = 340,000);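 active means inhibition above the screen-wide average of all tested compounds plus 3 SD, cut at about 25% in these data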;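 further: 0% = enzyme with DMSO only and 100% = wells lacking PAFAH1B3 protein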
Target sequence (Q15102 whole entry, looked up): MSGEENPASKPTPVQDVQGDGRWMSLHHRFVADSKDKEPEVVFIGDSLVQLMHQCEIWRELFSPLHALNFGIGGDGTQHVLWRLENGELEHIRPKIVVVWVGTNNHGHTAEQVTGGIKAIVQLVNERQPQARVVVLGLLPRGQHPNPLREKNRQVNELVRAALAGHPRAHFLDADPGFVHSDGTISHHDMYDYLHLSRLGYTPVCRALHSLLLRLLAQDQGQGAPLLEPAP
PAFAH2 FP inh – inhibitors of human PAFAH2; AID 492956; recombinant PAFAH2, FP-rhodamine activity probe, fluorescence polarization; Q99487; inhibition, % at 3.39 µM; actives 0.99% (n = 340,000);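 active means inhibition above the mean over all tested compounds plus 3 SD, cut at about 30% in these data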;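 further: inhibitors block probe labeling of enzyme so polarization drops; 0% = enzyme with DMSO and 100% = wells lacking PAFAH2 protein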
DAGLB inh – blocks human DAGLB lipase activity | Q8NCG7 | HEK293T DAGLB membrane lysate, EnzChek fluorogenic substrate | inhibition, % at 5.17 µM | actives 0.059% (n = 340,000) | AID 504411; in the data active means inhibition above about 34%;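 further: 0% = enzyme with vehicle and 100% = wells lacking enzyme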
ATG4B inh – blocks human ATG4B protease cleavage of LC3 substrate; Q9Y4P1; ATG4B cleavage of LC3-PLA2, NBD-HPC fluorescence, 1 h; inhibition, % at 8.33 µM; actives 0.51% (n = 340,000); in the data active means inhibition above about 40%
pPAFAH inh – inhibitors of human plasma PAF acetylhydrolase (pPAFAH) | Q13093 | recombinant pPAFAH, FP-rhodamine probe fluorescence polarization | inhibition, % at 3.39 µM | actives 1.5% (n = 330,000);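 active means inhibition above the mean inhibition across the screen plus 3 SD, cut at about 25% in these data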;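 further: inhibitors block binding of the rhodamine activity-based probe so polarization drops; 0% = enzyme with DMSO and 100% = wells lacking pPAFAH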
PAFAH2 FP conf – PAFAH2 (human) inhibition, confirmed. recombinant PAFAH2, FP-rhodamine activity probe, fluorescence polarization. actives 65% (n = 2,300). inhibition, % at 3.39 µM. shares compounds with PAFAH2 FP inh;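 active means mean inhibition over three repeats above a set limit taken from the earlier primary screen, cut at about 30% in these data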;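 further: inhibitor blocks binding of rhodamine activity probe so polarization falls; 0% = enzyme with DMSO and 100% = wells lacking PAFAH2 protein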
* hit, by the source's call; . = no result given. Compounds with a hit are over-represented: about 3% of the library has one in this group of screens.

SMILES | PAFAH1B2 FP inh | PAFAH1B3 inh | PAFAH2 FP inh | DAGLB inh | ATG4B inh | pPAFAH inh | PAFAH2 FP conf
CC1=C(C#N)c2nc(N)c(C#N)c(C)c2/C1=C\c1ccc(-c2ccccc2C(=O)O)o1 | 13.7 | 21.8 | 31.6* | 21.3 | 13.8 | . | 20.1
CCCNC(C)(C)COC(=O)c1ccccc1 | -7.9 | 13.0 | -3.2 | 0.3 | -7.2 | -0.9 | .
COc1ccc(C2CC2/C(C)=N/OC(=O)C2CC2)cc1 (stereo not drawn) | -1.6 | 8.7 | 5.5 | -3.3 | 1.4 | 4.7 | .
COCCN(CCOC)C(=O)c1ccc(SCc2ccc(C)cc2)c([N+](=O)[O-])c1 | 0.8 | -1.4 | 2.6 | -0.5 | -12.9 | 7.0 | .
CCOc1ccc(NC(=O)COC(=O)c2n[nH]c3ccccc23)cc1 | 7.0 | 13.3 | 61.9* | -3.7 | -6.8 | -2.7 | 36.6*
Cc1cc(C)c(S(=O)(=O)N2CCN(C(=O)N3CCCCC3)CC2)c(C)c1 | -2.8 | 7.6 | 33.6* | -2.1 | -3.9 | 1.3 | 29.8*
CCN(CC)S(=O)(=O)c1ccc(N2CC(C(=O)N3Cc4ccccc4CC3C(N)=O)CC2=O)cc1 (stereo not drawn) | -1.4 | 12.4 | 16.6 | -0.5 | 28.3 | 5.7 | .
Cn1c(SCC(=O)NCC2CCCO2)nc2c(c1=O)SCC2 (stereo not drawn) | 7.1 | 5.8 | 4.5 | -2.3 | -1.2 | 5.5 | .
Cc1c(C(=O)OCC(=O)NC2CCCCC2)oc2ccccc12 | 1.5 | 10.2 | 46.5* | 1.6 | -11.0 | 16.2 | 48.0*
O=S(=O)(c1ccc(-c2csc(Nc3ccc(Br)cc3)n2)cc1)N1CCCC1 | 1.0 | 6.4 | 30.3* | -2.3 | -6.4 | 23.9 | -1.8
O=C(Cc1ccc([N+](=O)[O-])cc1)Nc1cccc(C(=O)N2CCCCC2)c1 | 2.5 | 0.7 | 7.6 | 0.1 | -3.7 | 0.3 | .
Cc1cc(C)c(S(=O)(=O)N2CCN(C(=O)N3CCOCC3)CC2)c(C)c1 | 6.8 | 6.2 | 28.2 | -0.7 | -5.4 | -1.2 | .
O=c1c2c(nc3cc(-c4ccccc4)[nH]n13)CCS2 | 12.4 | 5.4 | 43.4* | 7.2 | 1.0 | 10.9 | 4.3
COc1ccccc1NS(=O)(=O)c1ccc(O)c(C(=O)OCC(=O)N2c3ccccc3CC2C)c1 (stereo not drawn) | 13.9 | 4.3 | 56.8* | 0.5 | 2.4 | 13.0 | 46.8*
N#C/C(=C\c1ccc(O)c(O)c1)C(=O)N1CCc2ccccc21 | 10.1 | 23.1 | 48.7* | 33.8 | 5.5 | 3.4 | 33.2*
Cc1cc(SCc2ccc(Cl)cc2Cl)nc(=O)[nH]1 | 3.5 | -2.7 | 12.8 | -0.1 | -1.3 | 13.6 | .
COC1CCC2(C)C(=CCC3C4CC(O)CC4(C)CCC32)C1 (stereo not drawn) | 6.8 | 5.9 | -2.9 | -7.9 | -6.3 | . | .
CC(C)(C)c1ccc(C2/C(=C(\O)c3ccc4c(c3)OCCO4)C(=O)C(=O)N2CCCN2CCOCC2)cc1 (stereo not drawn) | 2.5 | -2.5 | 10.9 | 4.3 | -1.0 | 9.7 | .
COc1ccccc1CNC(=O)COC(=O)COc1ccccc1F | 1.7 | -2.4 | 2.8 | -0.6 | -1.0 | 8.0 | .
Cc1cccc(NC(=O)/C(C#N)=C/c2ccc(F)cc2)n1 | 8.1 | 3.4 | 2.0 | 1.1 | -5.0 | 13.6 | .
CSc1ncccc1C(=O)OCC(=O)Nc1ccc(C)c(S(=O)(=O)N2CCOCC2)c1 | 3.1 | 1.0 | 28.5 | -2.1 | -16.9 | 6.2 | .
CCOc1ncccc1C(=O)OCC(=O)Nc1cc(S(=O)(=O)N2CCCCC2)ccc1Cl | 1.0 | 4.0 | 68.3* | -6.9 | -12.7 | . | 54.7*
CCS(=O)(=O)c1ccc(O)c(NC(=O)CCCC(=O)O)c1 | -1.4 | -4.9 | 4.2 | -0.3 | -6.5 | 3.2 | .
CN(C)S(=O)(=O)c1cccc(NC(=O)COC(=O)/C=C/c2ccco2)c1 | 3.0 | 1.6 | 54.7* | -0.2 | -5.9 | 3.2 | 47.4*
CCNc1ccc(C(=O)OCC(=O)NC(C)c2ccccc2)cc1[N+](=O)[O-] (stereo not drawn) | 8.8 | 8.7 | 82.6* | -0.5 | 4.5 | 4.6 | 72.7*
SMILES | PAFAH1B2 FP inh | PAFAH1B3 inh | PAFAH2 FP inh | DAGLB inh | ATG4B inh | pPAFAH inh | PAFAH2 FP conf
Cc1noc(C)c1COc1ccccc1C(=O)NC(C)CCc1ccccc1 (stereo not drawn) | 1.6 | -0.2 | -4.8 | -3.0 | -0.7 | . | .
Cc1ccc(S(=O)(=O)N2CCOCC2)cc1NC(=O)COC(=O)c1ccc(Cl)s1 | 5.8 | 5.7 | 44.1* | -1.0 | -11.3 | 2.6 | 32.5*
O=c1c(-c2ccc(O)cc2)coc2cc(O)ccc12 | 2.4 | 10.8 | -5.0 | 3.9 | -2.4 | -0.8 | .
COC(=O)c1c(-c2ccc(C(C)(C)C)cc2)csc1NC(=O)C1C2CCC(O2)C1C(=O)O (stereo not drawn) | 20.3 | 5.6 | -3.9 | -0.7 | -15.0 | 3.5 | .
O=C(COC(=O)c1ccc(O)cc1)Nc1ccc2c(c1)OCCO2 | -5.4 | 5.4 | 78.0* | -1.2 | -2.4 | 15.6 | 68.7*
Cc1ccc(NC(=O)COC(=O)/C=C/c2cccc(Cl)c2)cc1S(=O)(=O)N1CCOCC1 | 5.1 | -8.6 | 59.5* | -5.6 | -15.6 | -1.0 | 49.7*
CC(C)CSC1=NSC2=NC(=O)/C(=C\c3cccs3)C(=N)N12 | -2.1 | -3.7 | -7.8 | 25.9 | -0.5 | 10.5 | .
Cc1ccc(-c2c(C#N)c(N)n3c(nc4ccccc43)c2C#N)cc1 | 5.3 | 4.7 | 46.2* | 3.3 | -10.9 | 13.4 | 33.5*
Cc1ccc(/C=C/C(=O)OCC(=O)Nc2cccc(S(=O)(=O)N(C)C)c2)o1 | 2.7 | -1.4 | 67.5* | -3.4 | 26.4 | 6.2 | 39.2*
COc1cc([N+](=O)[O-])ccc1NC(=S)NC(=O)CC(C)(C)C | 7.2 | 3.6 | 2.5 | -5.4 | -8.4 | 3.3 | .
C[C@@H]1CN([C@@H](C)CO)C(=O)c2cc(C3=CCCCC3)cnc2O[C@H]1CN(C)C(=O)Nc1cccc(F)c1 | . | . | . | -3.4 | . | . | .
COc1cc(/C=C/C(=O)OCC(=O)NCc2ccco2)ccc1OC(F)F | 5.3 | 6.6 | 39.4* | -0.9 | -5.4 | 7.5 | 28.0
CC(=O)c1cccc(NC(=O)COC(=O)c2ccc3c(c2)OCCO3)c1 | 3.3 | 7.5 | 84.3* | -7.4 | -3.8 | 7.5 | 71.0*
NC(=O)C1CCCN(C(=O)CCC(=O)c2cccs2)C1 (stereo not drawn) | 4.3 | 15.6 | -2.1 | 3.1 | -5.1 | 2.0 | .
CCS(=O)(=O)c1ccc(O)c(NC(=O)Nc2ccccc2OC)c1 | 0.4 | 7.7 | 46.5* | -0.6 | -4.2 | 14.9 | 59.0*
COc1ccc(C)cc1NC(=O)COC(=O)c1ccccc1SCC(=O)N1CCCC1 | 1.4 | -4.0 | 11.4 | 0.7 | -10.6 | 1.8 | .
CCOc1ncccc1C(=O)OCC(=O)NCc1cccs1 | 3.3 | 5.8 | 39.5* | -1.4 | -3.5 | 15.2 | 27.0
COc1ccc(CCn2c(-c3ccc(Cl)cc3)n[nH]c2=S)cc1OC | 1.3 | 5.5 | -1.8 | -0.9 | -1.5 | 3.7 | .
C=CCn1c(O)c(N=NC(=O)c2ccccc2NS(=O)(=O)c2cccs2)c2ccccc21 | 9.1 | 4.7 | 37.1* | 0.0 | 13.9 | 1.9 | 27.0
